Test results: PubChem BioAssay
Calls of active or inactive are those of the source.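 Rule for the calls: active = Her2 level under about 52% in both replicate screens, with viability over 70% of control (limit read from the data); inconclusive = Her2 under the limit in one screen only, or viability under 70%; inactive = Her2 level above the set limit.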

target: Receptor tyrosine-protein kinase erbB-2 (Homo sapiens) (UniProt P04626); assay: Her2 expression decrease, cell viability multiplex – SKBR3 breast tumor cells, AlphaScreen, ATP viability, primary screen (AID 461); settings: 18-24 h, at 10 µM, stronger effect = lower value;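 note: lower value means less Her2 protein in the cells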
Sequence (P04626 whole entry, looked up): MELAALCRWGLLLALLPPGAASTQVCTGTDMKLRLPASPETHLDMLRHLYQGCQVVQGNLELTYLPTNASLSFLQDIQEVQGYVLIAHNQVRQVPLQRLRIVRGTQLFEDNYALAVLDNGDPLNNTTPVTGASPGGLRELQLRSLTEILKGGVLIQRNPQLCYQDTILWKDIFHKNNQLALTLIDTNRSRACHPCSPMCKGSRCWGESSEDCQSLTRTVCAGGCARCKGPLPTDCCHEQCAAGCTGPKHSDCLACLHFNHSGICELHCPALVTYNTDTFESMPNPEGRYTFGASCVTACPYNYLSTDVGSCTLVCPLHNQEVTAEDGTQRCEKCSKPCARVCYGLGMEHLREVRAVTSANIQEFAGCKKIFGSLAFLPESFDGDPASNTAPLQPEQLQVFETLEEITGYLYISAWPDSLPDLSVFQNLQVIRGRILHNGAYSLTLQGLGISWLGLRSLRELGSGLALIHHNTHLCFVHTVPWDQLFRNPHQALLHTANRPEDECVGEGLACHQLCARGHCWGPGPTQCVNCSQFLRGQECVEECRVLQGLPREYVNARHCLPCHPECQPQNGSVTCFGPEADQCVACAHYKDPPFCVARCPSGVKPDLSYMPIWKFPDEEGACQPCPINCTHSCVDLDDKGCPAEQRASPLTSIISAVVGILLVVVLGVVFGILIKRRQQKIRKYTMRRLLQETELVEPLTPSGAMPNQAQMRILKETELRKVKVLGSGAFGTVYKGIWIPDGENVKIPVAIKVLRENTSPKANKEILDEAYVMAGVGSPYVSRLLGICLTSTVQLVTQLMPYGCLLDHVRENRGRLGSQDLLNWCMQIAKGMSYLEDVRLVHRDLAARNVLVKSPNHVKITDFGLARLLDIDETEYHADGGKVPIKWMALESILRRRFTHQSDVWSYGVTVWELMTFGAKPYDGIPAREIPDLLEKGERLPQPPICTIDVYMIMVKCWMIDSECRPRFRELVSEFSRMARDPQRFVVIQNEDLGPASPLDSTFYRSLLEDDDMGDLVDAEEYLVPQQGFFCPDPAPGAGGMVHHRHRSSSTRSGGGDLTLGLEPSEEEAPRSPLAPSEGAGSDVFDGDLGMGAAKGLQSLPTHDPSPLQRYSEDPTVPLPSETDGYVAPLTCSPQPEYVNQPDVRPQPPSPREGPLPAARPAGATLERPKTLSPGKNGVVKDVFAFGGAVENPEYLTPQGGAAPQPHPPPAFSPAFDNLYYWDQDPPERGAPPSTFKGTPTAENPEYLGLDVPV

Row | SMILES | Her2 level
1 | O=C(NCCO)c1scc2c1OCCO2 | 92% (inactive)
2 | CN(c1ccccc1)S(=O)(=O)c1ccc(C(=O)OCC(=O)NCc2ccco2)cc1 | 112% (inactive)
3 | Clc1ccc(SCCn2ccnc2)cc1 | 96% (inactive)
4 | CC(C)(CO)NC(=O)CCCOc1ccc(Cl)cc1Cl | 104% (inactive)
5 | Cc1ccccc1NC(=O)CSc1nc(N)c(C#N)c(-c2cccs2)c1C#N | 77% (inactive)
6 | CCN(CC)C(=O)CSc1nc2ccc(NC(=O)CSc3nccn3C)cc2s1 | 93.5% (inactive)
7 | Cc1cc(Oc2ccccc2)nc(-c2ccccc2)n1 | 112% (inactive)
8 | COc1ccc(S(=O)(=O)CCC(=O)O)cc1 | 83.5% (inactive)
9 | O=C(Nc1ccc(OC(=O)c2ccco2)cc1)c1ccco1 | 99.5% (inactive)
10 | CCCc1nnc(SCC(=O)N2CCOCC2)n1Cc1ccco1 | 87.5% (inactive)
11 | Cc1ccc(S(=O)(=O)N2CCC(C(=O)N3CCC[C@H]3C(=O)NCc3ccccc3)CC2)cc1 | 103% (inactive)
12 | C=C(C)Cn1c(N2CCN(CC)CC2)nc2c1c(=O)[nH]c(=O)n2C | 99.5% (inactive)
13 | Cc1cc2oc(=O)cc(CN3CCN(Cc4ccc5c(c4)OCO5)CC3)c2cc1C | 91.5% (inactive)
14 | Cn1c(=O)c(C(=O)Nc2cccnc2)c(O)c2ccccc21 | 59.5% (inactive)
15 | C=Cn1c(C(=O)O)cc(CC)c1-c1ccccc1 | 101% (inactive)
16 | COc1ccccc1N1C(=O)CC(Sc2nc(C)cc(C)n2)C1=O (configuration not stated) | 96.5% (inactive)
17 | COc1cccc(NC(=O)NC2(C(F)(F)F)Oc3ccccc3O2)c1 | 98% (inactive)
